Shown are actives, neighbours in structure and some others; about 4.1% of the full set was active somewhere.
EBV LMP1 NFkB – inhibitors of Epstein-Barr LMP1-induced NF-kappaB reporter; LMP1-induced NF-kappaB luciferase reporter cells, luminescence; inhibition, % at 12.5 µM; actives 0.69% (n = 350,000); AID 504558; in the data active means inhibition above about 41%;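 further: 0% = neutral control wells and 100% = reference inhibitor control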
TWEAK Fn14 block – inhibitors of TWEAK-Fn14 interaction signaling. TWEAK-stimulated Fn14 reporter cells, luciferase luminescence, 8 h. inhibition, % at 10 µM. actives 2% (n = 360,000); in the data active means inhibition above about 50%
TRPM1 prom inh – MITF TRPM1 promoter inhibition in SK-MEL-5 cells | SK-MEL-5 TRPM1 promoter luciferase, 24 h | inhibition, % at 12.5 µM | actives 0.83% (n = 330,000) | AID 488899;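 active means mean inhibition across replicates of 60% or more, whatever share of single replicates reaches that level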
Peg3 promoter – inhibitors of Peg3 promoter | AID 588405 | HeLa PEG-Prom luciferase reporter, luminescence, overnight | actives 1.7% (n = 360,000) | inhibition, % at 20 µM;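 active means inhibition of at least 50% at 20 µM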
TROY signal inh – TROY signaling inhibition | Q293 LMP1-TROYcd NF-kB luciferase reporter, 4 h | inhibition, % at 10 µM | actives 0.98% (n = 360,000) | AID 1347056;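 active means compounds whose plate-normalised and pattern-corrected inhibition of the luciferase reporter signal at the single screening dose is 50% or more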
Shn3 3UTR inh – inhibitors of Schnurri-3 3'UTR reporter in osteoblasts. actives 0.52% (n = 360,000). Clone20 osteoblast Shn3 3'UTR firefly luciferase, 24 h. inhibition, % at 12.5 µM;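 active means mean inhibition of at least 75% with every replicate also reaching 75%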;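 further: 0% = median of neutral control wells and 100% = pilot-screen positive control compound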
An asterisk follows results filed as active; ! = not confirmed by another sample.

Screening CCOC(=O)N1CCN(C(=O)Nc2ccc3nc(C)c(C)nc3c2)CC1 returned EBV LMP1 NFkB -5, TWEAK Fn14 block -18, TRPM1 prom inh -6, Peg3 promoter 7, TROY signal inh -3 and Shn3 3UTR inh 4.
Cc1ccc2oc(C(F)(F)C(F)F)cc(=O)c2c1 was read as EBV LMP1 NFkB -1, TWEAK Fn14 block 13, TRPM1 prom inh -4, Peg3 promoter 10, TROY signal inh 3 and Shn3 3UTR inh -2.
`O=[N+]([O-])c1cc(/C=N\O)ccc1Oc1ccc(F)cc1` gave EBV LMP1 NFkB 65*, TWEAK Fn14 block -25, TRPM1 prom inh -8, Peg3 promoter -78, TROY signal inh -24 and Shn3 3UTR inh -18.
`CCCn1c(C)cc(C(=O)COC(=O)CN=C2NS(=O)(=O)c3ccccc32)c1C` gave EBV LMP1 NFkB 6, TWEAK Fn14 block 7, TRPM1 prom inh 18, Peg3 promoter 2, TROY signal inh 4 and Shn3 3UTR inh 7.
For CCc1cccc(C)c1N=Cc1c(O)c2ccccc2oc1=O the results were EBV LMP1 NFkB -2, TWEAK Fn14 block 16, TRPM1 prom inh 6, Peg3 promoter -3, TROY signal inh -13 and Shn3 3UTR inh -11.
CCc1nc(N)nc(N)c1-c1ccc(Cl)c(N=[N+]=[N-])c1 was read as EBV LMP1 NFkB 1, TWEAK Fn14 block 0, TRPM1 prom inh 31, Peg3 promoter 14, TROY signal inh 15 and Shn3 3UTR inh 81*!.
`Cc1csc2c(N3CCN(C(=O)Nc4ccc(Cl)c(Cl)c4)CC3)ncnc12` gave EBV LMP1 NFkB 14, TWEAK Fn14 block 16, TRPM1 prom inh 7, Peg3 promoter 6 and TROY signal inh 63*.
`N#CC1C=Cc2c(ccc3ccccc23)N1C(=O)c1ccccc1` (stereo unspecified) gave EBV LMP1 NFkB 32, TWEAK Fn14 block 54*, TRPM1 prom inh 65*, Peg3 promoter -140, TROY signal inh -12 and Shn3 3UTR inh 50.
CN(c1ccccc1)S(=O)(=O)c1cccc(NC(=O)c2nn(C)c(=O)c3ccccc23)c1 was read as EBV LMP1 NFkB 1, TWEAK Fn14 block 17, Peg3 promoter 47, TROY signal inh 32 and Shn3 3UTR inh 54.
For Cc1ccc(/C=C2\SC(=S)N(CCCC(=O)Nc3cccnc3)C2=O)cc1 the results were EBV LMP1 NFkB 72*, TWEAK Fn14 block 27, TRPM1 prom inh 25, Peg3 promoter 2, TROY signal inh 15 and Shn3 3UTR inh 72.
For COC(=O)c1ccc(COc2ccccc2/C=C(\C#N)C(=O)Nc2c(C)cc(C)cc2C)cc1 the results were EBV LMP1 NFkB 15, TWEAK Fn14 block 68*, TRPM1 prom inh 8, Peg3 promoter 75*, TROY signal inh 20 and Shn3 3UTR inh 71.
For CCNC(=S)N1CCC(C(=O)c2ccc(F)cc2)CC1 the results were EBV LMP1 NFkB 8, TWEAK Fn14 block -14, Peg3 promoter 4, TROY signal inh -2 and Shn3 3UTR inh 0.
For CN=C1S/C(=C\c2cc(C)n(-c3ccccc3F)c2C)C(=O)N1C the results were EBV LMP1 NFkB 1, TWEAK Fn14 block 82*, TRPM1 prom inh -15, Peg3 promoter -60, TROY signal inh 80* and Shn3 3UTR inh 1.
For CCC1(c2ccc(F)cc2)NC(=O)N(CC(=O)N2CCN(C(=O)c3ccco3)CC2)C1=O (stereo unspecified) the results were EBV LMP1 NFkB 0, TWEAK Fn14 block -17, TRPM1 prom inh 14, Peg3 promoter -36, TROY signal inh -21 and Shn3 3UTR inh 8.
O=C(NCc1ccccc1)c1cccc(NS(=O)(=O)c2cccc3cccnc23)c1 was read as EBV LMP1 NFkB -2, TWEAK Fn14 block -17, TRPM1 prom inh -5, Peg3 promoter 19, TROY signal inh -6 and Shn3 3UTR inh 14.
COC(=O)c1ccccc1NC1=C/C(=N\S(=O)(=O)c2cccs2)c2ccccc2C1=O was read as EBV LMP1 NFkB 86*!, TWEAK Fn14 block 99*, TRPM1 prom inh 78*, Peg3 promoter 86*, TROY signal inh 51*! and Shn3 3UTR inh 94*!.
For O=C(Nc1ccc(OCC(=O)N2CCOCC2)cc1)c1ccccc1Cl the results were EBV LMP1 NFkB 51*, TWEAK Fn14 block -13, TRPM1 prom inh -39, Peg3 promoter -84, TROY signal inh -40 and Shn3 3UTR inh -44.
Screening CN(C)c1ccc(CNCCC(Cc2ccccc2)c2ccco2)cc1 (stereo unspecified) returned EBV LMP1 NFkB -7, TWEAK Fn14 block 1, TRPM1 prom inh 0, Peg3 promoter 50*, TROY signal inh 8 and Shn3 3UTR inh 56.
CCCNC(=O)C1(C)CCCN(C(=O)c2ccc(F)cc2Cl)C1 (stereo unspecified) was read as TWEAK Fn14 block -4, Peg3 promoter -9, TROY signal inh -10 and Shn3 3UTR inh 1.
For COc1ccc(C(=O)/C=C/c2ccc(OCc3ccccc3)cc2)cc1CSCC(=O)O the results were EBV LMP1 NFkB 0, TWEAK Fn14 block 7, TRPM1 prom inh 6, Peg3 promoter 25, TROY signal inh 23 and Shn3 3UTR inh 10.
`O=C(NC(c1ccccc1)c1ccc2ccccc2n1)C1CCN(CCOc2ccc(Cl)cc2Cl)CC1` (stereo unspecified) gave TWEAK Fn14 block 14, Peg3 promoter 102*, TROY signal inh 35 and Shn3 3UTR inh -17.
Screening Cc1ccnc(Cc2ccccc2)n1 returned EBV LMP1 NFkB -10, TWEAK Fn14 block 5, TRPM1 prom inh -6, Peg3 promoter 13, TROY signal inh -3 and Shn3 3UTR inh -2.
`CCN1CCN(Cc2ccc(NC(=O)c3cc(NC(=O)N4CCNC4=O)cc(OC)c3)cc2C(F)(F)F)CC1` gave EBV LMP1 NFkB 11, TWEAK Fn14 block 11, TRPM1 prom inh -4, Peg3 promoter 97*!, TROY signal inh -12 and Shn3 3UTR inh 13.
For O=C(COC(=O)CC1CC2CCC1C2)Nc1ccc(F)cc1Cl (stereo unspecified) the results were EBV LMP1 NFkB -5, TWEAK Fn14 block -22, TRPM1 prom inh -5, Peg3 promoter 6, TROY signal inh 2 and Shn3 3UTR inh 9.
For O=C(CCCN=C1NS(=O)(=O)c2ccccc21)OCC(=O)c1ccccc1Cl the results were EBV LMP1 NFkB 2, TWEAK Fn14 block -15, TRPM1 prom inh -7, Peg3 promoter 8, TROY signal inh -19 and Shn3 3UTR inh -13.
For Cc1cc(=O)[nH]c(N=N/C(=N/Nc2ccccc2C)c2ccccc2)n1 the results were EBV LMP1 NFkB 50*, TWEAK Fn14 block -35, TRPM1 prom inh 41, Peg3 promoter 22, TROY signal inh -37 and Shn3 3UTR inh 20.
Screening O=C(Nc1ccc2oc(-c3ccccc3F)nc2c1)c1ccc2c(c1)OCCO2 returned EBV LMP1 NFkB 1, TWEAK Fn14 block 72*, TRPM1 prom inh -13, Peg3 promoter -77, TROY signal inh 60* and Shn3 3UTR inh -50.
CC(C)C1NCCc2c1sc1ccccc21 (stereo unspecified) was read as EBV LMP1 NFkB -1, TWEAK Fn14 block -7, TRPM1 prom inh 3, Peg3 promoter 1, TROY signal inh 1 and Shn3 3UTR inh -34.

Screening data (PubChem BioAssay)
